Assay results as given in PubChem BioAssay (NCI).
The panel holds about 83,000 compounds, 20% with a hit somewhere; the sample as a whole holds those more often.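 Cell lines were cultured in 96-well plates, exposed to a single compound concentration, and assessed for percent growth 48 hours later.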 Values without a mark were called inactive. Activity calls are given as the source filed them. How the source made its calls: active means growth percent below 10; inactive means the rest.

Columns and labels:
Test in all cases: NCI-60 one-dose screen, 48 h (100 = growth as untreated, 0 = no growth, -100 = all killed)
Conditions in all cases: 10 µM unless noted
[1] = test system: SR leukemia
[2] = test system: RPMI-8226 leukemia
[3] = test system: OVCAR-8 ovarian
[4] = test system: OVCAR-5 ovarian
[5] = test system: OVCAR-4 ovarian
[6] = test system: SK-OV-3 ovarian
[7] = test system: IGROV1 ovarian
[8] = test system: OVCAR-3 ovarian
[9] = test system: HS 578T breast
[10] = test system: NCI/ADR-RES ovarian
[11] = test system: T-47D breast
[12] = test system: BT-549 breast
[13] = test system: MDA-MB-435 melanoma
[14] = test system: SW-620 colon
[15] = test system: MCF7 breast
[16] = test system: HCT-116 colon
[17] = test system: HCC-2998 colon
[18] = test system: KM12 colon

Row | SMILES | growth [1] | growth [2] | growth [3] | growth [4] | growth [5] | growth [6] | growth [7] | growth [8] | growth [9] | growth [10] | growth [11] | growth [12] | growth [13] | growth [14] | growth [15] | growth [16] | growth [17] | growth [18]
1 | COc1cc(C2CC(c3cccc(Nc4ccnc5cc(Cl)ccc45)c3)=NN2C=O)cc(OC)c1OC (stereo not given) | 4.97% (active) | 21% | 23.2% | 41.6% | -16.7% (active) | 0.586% (active) | 40.6% | -81.2% (active) | -20.1% (active) | 5.17% (active) | -4.07% (active) | -36% (active) | -68.1% (active) | 13.1% | 2.77% (active) | 7.38% (active) | 37.4% | 9.52% (active)
2 | Clc1ccc(C2=NN[C@H](c3cn(-c4ccccc4)nc3-c3ccccc3)C2)cc1 | 104% | 87.5% | 33.6% | 83.6% | 68.1% | 61.6% | 79.5% | 58.6% | 74.2% | 55.9% | 46.4% | 92.7% | 47.3% | 48.7% | 66.2% | 0.0078% (active) | 90.7% | 74%
3 | CS(=O)(=O)c1ccc(C(=O)N/N=C/c2ccccc2O)cc1 | 20.4% | 48.7% | 27.9% | 64.7% | 43.6% | 39.9% | 41% | 22.8% | 81.5% | 29.9% | 52.4% | 53% | 59.7% | 43.3% | 22.5% | 29.1% | 47.3% | 34.1%
4 | CC(=O)Oc1c(Cl)c(Cl)c(Cl)c(Cl)c1Cl | 106% | 73.4% | 92.6% | 100% | 90.3% | 91.4% | 92% | 107% | 106% | 93.4% | 89.2% | 95.4% | 102% | 102% | 93.8% | 99.4% | 94.9% | 103%
5 | CCCCCN(CCCCC)C(=O)C(CCC(=O)O)NC(=O)c1ccc(Cl)c(Cl)c1 (stereo not given) | 94.4% | 118% | 106% | 102% | 115% | 114% | 107% | 113% | 102% | 106% | 102% | 132% | 112% | 106% | 96.7% | 112% | 113% | 114%
6 | COc1cc(C2CC(c3ccc(C)cc3)=NN2C=O)ccc1Oc1ccnc2cc(Cl)ccc12 (stereo not given) | 96.6% | 87.8% | 60.3% | 98% | 95.8% | -15.4% (active) | 77.2% | 39.5% | 7.47% (active) | 65.8% | 76% | 43.8% | 99% | 102% | 79.1% | 46.5% | 69.6% | 104%
7 | Cc1cc2nc(CN)[nH]c2cc1C | 97.2% | 96.5% | 106% | 112% | 112% | 104% | 111% | 100% | 114% | 112% | 94.4% | 101% | 109% | 108% | 96.7% | 104% | 106% | 103%
8 | C=C(C)[C@@H]1CC[C@]2(C(=O)NC(COC(=O)C(Cl)Cl)(COC(=O)C(Cl)Cl)COC(=O)C(Cl)Cl)CC[C@]3(C)[C@H](CC[C@@H]4[C@@]5(C)CC[C@H](OC(C)=O)C(C)(C)[C@@H]5CC[C@]43C)[C@@H]12 | 20.4% | 2.68% (active) | 73.6% | 80.7% | 54.5% | 82.1% | 84.3% | 57.5% | 71.5% | 71% | 31.9% | 80.4% | 73.6% | 62.1% | 21.4% | -16.7% (active) | 66.1% | 36.8%
9 | CC(=O)O[C@@H]1CC2C(C)(C)CCCC2(C)C2=C1C(=O)C(C(C)C)=CC2=O (stereo not given in full) | -0.431% (active) | 2.06% (active) | -2.03% (active) | -45.4% (active) | 13.4% | 17.2% | 7.5% (active) | 0.0354% (active) | 9.38% (active) | 15.9% | -7.86% (active) | -13% (active) | -28.1% (active) | -52.5% (active) | 3.73% (active) | -24.4% (active) | -60% (active) | -48.7% (active)
10 | O=C(CSc1nnc(Cc2ccccc2Nc2c(Cl)cccc2Cl)n1-c1ccccc1)N1N=C(c2ccc3ccccc3c2)CC1c1ccc(Cl)cc1 (stereo not given) | 97.2% | 95.6% | 107% | 99.8% | 88.7% | 93.8% | 89.5% | 104% | 111% | 101% | 71.5% | 103% | 98.8% | 108% | 95% | 86.4% | 93.7% | 108%
11 | CN1C(=O)NC(Cc2c[nH]c3c(Cl)cccc23)C1=O (stereo not given) | 101% | 119% | 112% | 102% | 101% | 113% | 108% | 90.8% | 103% | 100% | 111% | 118% | 114% | 112% | 96.2% | 108% | 97.5% | 96.6%
12 | Cc1cc(-c2ccccc2)on1 | 87.3% | 108% | 106% | 106% | 102% | 93.1% | 98.1% | 112% | 104% | 105% | 96% | 119% | 107% | 109% | 106% | 101% | 111% | 106%
13 | COCc1nc(NS(=O)(=O)c2ccc(N)cc2)nc(C)c1Br | 89.3% | 106% | 110% | 106% | 123% | 96.9% | 103% | 112% | 112% | 104% | 96.1% | 106% | 107% | 103% | 103% | 94.3% | 97.1% | 107%
14 | Nc1ccc(C2=NNC(=O)Cc3cc4c(cc32)OCCO4)cc1Cl | 19.6% | 56.2% | 60.1% | 69.7% | 87.8% | 57.1% | 40.8% | -14.1% (active) | 62.2% | 12% | 44.2% | 48.5% | -19.2% (active) | 18.7% | 18.8% | 20.1% | 61.9% | 16%
15 | CC(C)c1cccc(C#N)c1 | 97.1% | 106% | 95.1% | 112% | 101% | 106% | 115% | 111% | 101% | 91% | 95.7% | 102% | 101% | 107% | 95.1% | 101% | 102% | 111%
16 | COc1cc2ncnc(Nc3ccc(S(=O)(=O)Nc4cc(C)on4)cc3)c2cc1OCCCN1CCN(c2ccc([N+](=O)[O-])cc2)CC1 | 114% | 109% | 104% | 106% | 111% | 99% | 108% | 103% | 101% | 106% | 102% | 109% | 103% | 105% | 106% | 109% | 111% | 106%
17 | CC(C)(C)[Si](C)(C)OC1[C@@H](O[Si](C)(C)C(C)(C)C)[C@@H](CNC(=O)NC(=O)NC(=O)CCl)O[C@H]1n1cnc2c(NC(=O)Nc3ccccc3)ncnc21 (stereo not given in full) | -10.7% (active) | 46.8% | 25.1% | 74.1% | 58.1% | 97.3% | -51.8% (active) | -6.77% (active) | 74.3% | 50.4% | 77% | 71.7% | 76.3% | 85.4% | 37.8% | 17.6% | 75.5% | –
